# In the supplement of paper PMC10849652:
# About 7,900 targets were measured; listed, in parts, are those with a hit and a random draw of the rest. About 0.6% of all pairs of compound and target were hits. A number with no mark means an inactive call.
# Key:
# Assay in all cases: log2 fold change, soluble protein after heating vs DMSO (PISA); higher = thermal stabilisation; K562 cells, 10 uM, 30 min; active = over 0.2 and 3.5 SD of the protein, either way, in both replicates (recomputed)
# [1] = compound: CC[C@@H]1C(=O)N(C)c2cnc(Nc3ccc(C(=O)NC4CCN(C)CC4)cc3OC)nc2N1C1CCCC1
# In short: (§1)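 Aliquots of K562 cells (2×10^6 cells/mL) treated with 10 μM compound for 30 min were heated for 3 min over 48°C-58°C. After pooling and extraction in PBS with 0.5% NP-40 at 4°C, soluble protein from a 21,000xg, 90 min spin was quantified by TMTpro 16plex LC-MS/MS with channel sums equalised. Thermal stability is expressed against control samples, from duplicates, as a log2 fold change.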
# [2] = compound: CC[C@@H]1C(=O)N(C)c2cnc(Nc3ccc(C(=O)N[C@H]4CC[C@H](N5CCN(CC6CC6)CC5)CC4)cc3OC)nc2N1C(C)C [volasertib]
# In short: as §1
# [3] = compound: CC[C@H](C)N1C=C(C2=C(C=C(C=C21)C3=CN=C(C=C3)N4CCNCC4)C(=O)NCC5=C(C=C(NC5=O)C)C)C
# In short: as §1
# [4] = compound: CC[C@H](C)[C@@H](C(=O)N[C@@H]([C@@H](C)O)C(=O)N[C@@H](CC(C)C)C(=O)[C@]1(CO1)C)NC(=O)[C@H]([C@@H](C)CC)N(C)C(=O)C [epoxomicin]
# In short: as §1
# [5] = compound: CCn1c(C(=O)N(C2CC2)C2CC2)cc2c3c(ncn3C)c(Nc3cc(C)n(C)n3)nc21
# In short: as §1
# [6] = compound: CN(C)CC(=O)Nc1ccc2[nH]c(=O)c3ccccc3c2c1
# In short: as §1
# [7] = compound: CN(CCOC1=CC=C(C=C1)C[C@H]2C(=O)NC(=O)S2)C3=CC=CC=N3 (racemic) [rosiglitazone]
# In short: as §1
# [8] = compound: CN1C2=C(C3=C1C(=O)N(N=C3)CC4=CC(=CC=C4)N)SC(=C2)S(=O)C
# In short: as §1
# [9] = compound: CN1CCN(CCOc2cc(OC3CCOCC3)c3c(Nc4c(Cl)ccc5c4OCO5)ncnc3c2)CC1 [saracatinib]
# In short: as §1
# [10] = compound: CN1CCN(c2nc(C3=C(c4c[nH]c5ccccc45)C(=O)NC3=O)c3ccccc3n2)CC1 [sotrastaurin]
# In short: as §1
# [11] = compound: CN1CC[C@H](c2c(O)cc(O)c3c(=O)cc(-c4ccccc4Cl)oc23)[C@H](O)C1 [alvocidib]
# In short: as §1
# [12] = compound: CN1CCc2c(c3ccccc3n2Cc2ccc(C(=O)NO)cc2)C1 [Tubastatin A]
# In short: as §1
# [13] = compound: CNC(=O)C1=CC=CC=C1NC2=NC(=NC=C2Cl)NC3=C(C=C(C=C3)N4CCOCC4)OC
# In short: as §1
# [14] = compound: CNC(=O)c1ccc(Nc2ncc(C(F)(F)F)c(NCc3nccnc3N(C)S(C)(=O)=O)n2)cc1 [defactinib]
# In short: as §1
# [15] = compound: CNCc1ccc(-c2[nH]c3cc(F)cc4c3c2CCNC4=O)cc1 [rucaparib]
# In short: as §1
# [16] = compound: CNc1nc(-c2ccc3c(N)n[nH]c3c2)cc(N2C[C@@H](C(=O)NC3CCCCC3)CC[C@H]2C)n1
# In short: as §1
# [17] = compound: COC(=O)N[C@@H](C)CNc1nccc(-c2cn(C(C)C)nc2-c2cc(Cl)cc(NS(C)(=O)=O)c2F)n1 [encorafenib]
# In short: as §1
# [18] = compound: COC(=O)[C@H](CCSC)NC(=O)C1=C(C=C(C=C1)NC[C@H](CS)N)C2=CC=CC=C2
# In short: as §1
# [19] = compound: CCn1cc(-c2ccnc3[nH]c(-c4cccc(CN(C)C)c4)cc23)c(-c2ccc(NC(=O)N(C)C)cc2)n1
# In short: as §1
# [20] = compound: CN1CCC(CNc2ccc3ncc(-c4cccc(OC(F)(F)F)c4)n3n2)CC1
# In short: as §1
# UniProt Q9H4L5, sequence (Q9H4L5 whole entry, looked up): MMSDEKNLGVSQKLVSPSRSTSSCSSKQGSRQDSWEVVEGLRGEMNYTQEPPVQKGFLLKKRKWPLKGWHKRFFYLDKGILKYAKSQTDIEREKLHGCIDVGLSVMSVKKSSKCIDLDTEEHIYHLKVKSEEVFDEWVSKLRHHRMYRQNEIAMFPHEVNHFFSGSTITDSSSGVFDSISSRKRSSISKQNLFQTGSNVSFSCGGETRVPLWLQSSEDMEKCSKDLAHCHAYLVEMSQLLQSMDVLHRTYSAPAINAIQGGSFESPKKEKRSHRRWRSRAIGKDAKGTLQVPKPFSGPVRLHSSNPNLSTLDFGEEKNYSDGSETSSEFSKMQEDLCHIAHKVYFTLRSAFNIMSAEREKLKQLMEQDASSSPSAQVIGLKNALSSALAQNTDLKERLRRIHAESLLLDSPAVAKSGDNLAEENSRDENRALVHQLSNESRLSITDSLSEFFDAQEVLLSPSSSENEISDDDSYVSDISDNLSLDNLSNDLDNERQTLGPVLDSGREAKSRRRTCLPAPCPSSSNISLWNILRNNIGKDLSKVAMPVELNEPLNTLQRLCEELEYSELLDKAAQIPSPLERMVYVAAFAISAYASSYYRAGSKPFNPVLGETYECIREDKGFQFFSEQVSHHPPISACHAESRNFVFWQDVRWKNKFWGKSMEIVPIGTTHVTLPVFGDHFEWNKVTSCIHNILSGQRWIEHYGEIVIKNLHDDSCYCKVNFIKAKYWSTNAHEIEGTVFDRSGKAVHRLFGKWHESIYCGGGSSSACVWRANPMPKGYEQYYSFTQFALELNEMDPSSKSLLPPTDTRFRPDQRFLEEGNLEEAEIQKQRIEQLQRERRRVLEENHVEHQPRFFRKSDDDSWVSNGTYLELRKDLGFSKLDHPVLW
# UniProt P51956, sequence (P51956 whole entry, looked up): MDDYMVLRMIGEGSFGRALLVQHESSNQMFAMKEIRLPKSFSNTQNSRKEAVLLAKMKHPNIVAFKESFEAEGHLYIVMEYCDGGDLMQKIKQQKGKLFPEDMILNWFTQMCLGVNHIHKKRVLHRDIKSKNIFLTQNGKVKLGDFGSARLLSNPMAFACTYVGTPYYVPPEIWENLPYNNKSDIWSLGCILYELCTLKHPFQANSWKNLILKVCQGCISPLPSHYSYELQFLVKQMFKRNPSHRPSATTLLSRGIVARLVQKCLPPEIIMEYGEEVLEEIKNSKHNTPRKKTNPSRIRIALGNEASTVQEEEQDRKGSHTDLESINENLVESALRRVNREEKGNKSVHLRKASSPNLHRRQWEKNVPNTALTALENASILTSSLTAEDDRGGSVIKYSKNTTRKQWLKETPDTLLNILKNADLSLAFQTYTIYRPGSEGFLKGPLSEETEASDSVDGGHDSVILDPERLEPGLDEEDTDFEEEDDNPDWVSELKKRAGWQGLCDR
# UniProt Q9Y5B8, sequence (Q9Y5B8 whole entry, looked up): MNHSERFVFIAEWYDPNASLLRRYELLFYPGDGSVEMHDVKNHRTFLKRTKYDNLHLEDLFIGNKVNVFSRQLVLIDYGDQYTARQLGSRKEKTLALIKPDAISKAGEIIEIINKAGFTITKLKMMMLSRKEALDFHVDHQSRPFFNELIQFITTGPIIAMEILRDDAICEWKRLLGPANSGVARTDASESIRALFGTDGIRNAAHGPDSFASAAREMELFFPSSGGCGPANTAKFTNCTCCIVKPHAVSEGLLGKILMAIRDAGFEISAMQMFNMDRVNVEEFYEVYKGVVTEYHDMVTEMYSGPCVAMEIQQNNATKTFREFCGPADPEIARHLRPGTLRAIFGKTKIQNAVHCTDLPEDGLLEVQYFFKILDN
# UniProt Q8WZ82, sequence (Q8WZ82 whole entry, looked up): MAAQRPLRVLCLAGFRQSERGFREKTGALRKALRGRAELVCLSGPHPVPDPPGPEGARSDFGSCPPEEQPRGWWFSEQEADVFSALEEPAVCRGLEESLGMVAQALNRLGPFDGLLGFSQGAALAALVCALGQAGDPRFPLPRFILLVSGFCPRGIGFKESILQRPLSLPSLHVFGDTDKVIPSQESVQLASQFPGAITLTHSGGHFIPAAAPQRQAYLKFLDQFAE
# UniProt Q86VX9, sequence (Q86VX9 whole entry, looked up): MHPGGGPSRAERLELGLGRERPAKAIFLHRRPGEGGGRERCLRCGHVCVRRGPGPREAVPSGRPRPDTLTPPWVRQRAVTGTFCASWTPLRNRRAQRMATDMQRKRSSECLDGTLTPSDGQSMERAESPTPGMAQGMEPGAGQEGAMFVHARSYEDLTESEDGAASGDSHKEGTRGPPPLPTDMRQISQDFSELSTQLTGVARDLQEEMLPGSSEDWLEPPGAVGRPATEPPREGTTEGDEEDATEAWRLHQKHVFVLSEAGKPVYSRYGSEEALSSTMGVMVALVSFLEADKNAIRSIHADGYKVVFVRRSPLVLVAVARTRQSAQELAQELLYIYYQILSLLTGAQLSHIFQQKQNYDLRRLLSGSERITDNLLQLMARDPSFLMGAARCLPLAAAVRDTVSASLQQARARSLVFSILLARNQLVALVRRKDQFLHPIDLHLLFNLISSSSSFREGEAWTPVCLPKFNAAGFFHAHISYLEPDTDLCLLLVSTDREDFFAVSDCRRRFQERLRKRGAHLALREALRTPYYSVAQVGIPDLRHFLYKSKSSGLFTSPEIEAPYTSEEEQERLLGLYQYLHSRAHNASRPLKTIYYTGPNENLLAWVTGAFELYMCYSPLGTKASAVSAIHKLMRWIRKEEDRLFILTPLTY
# UniProt P17568, sequence (P17568 whole entry, looked up): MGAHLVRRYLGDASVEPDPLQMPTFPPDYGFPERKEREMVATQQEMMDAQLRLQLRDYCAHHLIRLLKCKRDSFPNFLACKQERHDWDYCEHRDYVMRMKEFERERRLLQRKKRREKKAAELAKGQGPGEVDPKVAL
# MTHFD1, A0A384N5Y3, sequence (A0A384N5Y3 whole entry, looked up): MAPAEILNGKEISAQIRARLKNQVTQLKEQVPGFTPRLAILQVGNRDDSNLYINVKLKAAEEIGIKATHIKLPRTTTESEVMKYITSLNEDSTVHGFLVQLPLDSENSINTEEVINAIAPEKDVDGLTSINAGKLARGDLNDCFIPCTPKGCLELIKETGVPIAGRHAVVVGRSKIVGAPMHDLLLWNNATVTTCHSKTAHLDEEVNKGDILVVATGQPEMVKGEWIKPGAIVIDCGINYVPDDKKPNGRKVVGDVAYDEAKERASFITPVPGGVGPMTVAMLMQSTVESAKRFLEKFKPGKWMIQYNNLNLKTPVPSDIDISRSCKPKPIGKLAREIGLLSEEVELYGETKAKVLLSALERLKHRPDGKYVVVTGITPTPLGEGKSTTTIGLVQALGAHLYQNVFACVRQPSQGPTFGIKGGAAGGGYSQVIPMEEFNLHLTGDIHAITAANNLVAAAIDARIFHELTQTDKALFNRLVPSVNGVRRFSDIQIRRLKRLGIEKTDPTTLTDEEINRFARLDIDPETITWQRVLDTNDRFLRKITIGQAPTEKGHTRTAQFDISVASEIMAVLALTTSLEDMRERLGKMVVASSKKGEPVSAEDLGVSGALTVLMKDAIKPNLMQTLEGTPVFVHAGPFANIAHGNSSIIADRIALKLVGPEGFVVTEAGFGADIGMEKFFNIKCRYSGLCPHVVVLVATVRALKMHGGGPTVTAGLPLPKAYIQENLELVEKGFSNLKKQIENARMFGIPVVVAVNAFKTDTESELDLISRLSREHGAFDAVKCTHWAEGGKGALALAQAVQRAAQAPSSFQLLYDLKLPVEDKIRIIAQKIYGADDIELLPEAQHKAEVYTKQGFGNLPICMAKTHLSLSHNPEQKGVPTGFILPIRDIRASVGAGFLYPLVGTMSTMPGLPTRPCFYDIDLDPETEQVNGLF
# UniProt Q9UK23, sequence (Q9UK23 whole entry, looked up): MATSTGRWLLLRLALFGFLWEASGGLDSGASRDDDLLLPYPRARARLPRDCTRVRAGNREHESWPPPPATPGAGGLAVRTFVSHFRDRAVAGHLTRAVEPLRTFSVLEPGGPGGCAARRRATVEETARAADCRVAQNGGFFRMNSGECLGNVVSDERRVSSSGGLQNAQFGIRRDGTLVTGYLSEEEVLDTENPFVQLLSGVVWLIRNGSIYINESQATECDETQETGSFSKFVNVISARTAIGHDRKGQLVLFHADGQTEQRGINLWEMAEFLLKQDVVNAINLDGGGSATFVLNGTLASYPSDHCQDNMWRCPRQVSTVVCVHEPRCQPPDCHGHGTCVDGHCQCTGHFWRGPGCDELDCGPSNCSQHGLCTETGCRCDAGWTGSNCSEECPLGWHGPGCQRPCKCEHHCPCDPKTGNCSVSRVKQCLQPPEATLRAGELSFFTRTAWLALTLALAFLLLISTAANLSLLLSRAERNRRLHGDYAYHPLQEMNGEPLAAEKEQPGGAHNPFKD
Target,log2 fold change [1],log2 fold change [2],log2 fold change [3],log2 fold change [4],log2 fold change [5],log2 fold change [6],log2 fold change [7],log2 fold change [8],log2 fold change [9],log2 fold change [10],log2 fold change [11],log2 fold change [12],log2 fold change [13],log2 fold change [14],log2 fold change [15],log2 fold change [16],log2 fold change [17],log2 fold change [18],log2 fold change [19],log2 fold change [20]
MRPS21 (UniProt P82921),0.062,-0.008,0.063,0.064,-0.052,0.058,0.165,-0.205,-0.193,0.036,-0.095,-0.056,0.038,-0.075,-0.016,0.127,0.045,-0.075,,
OSBPL3 (UniProt Q9H4L5),0.136,0.621,-0.126,-0.37,-0.235,0,,0.164,-0.284,-0.414,0.234,0.219,0.312,0.127,0.518,0.122,0.006,-0.11,,
"MTHFD1, A0A384N5Y3",-0.152,-0.011,0.065,0.002,,0.045,0.023,-0.084,-0.047,0.025,-0.129,0.032,,-0.173,-0.039,-0.004,-0.003,-0.036,-0.113,-0.081
NDUFB7 (UniProt P17568),-0.053,-0.004,-0.072,-0.066,-0.129,-0.036,0.058,-0.058,0.046,-0.014,-0.016,0.016,0.021,-0.015,-0.021,-0.011,-0.032,0.029,-0.099,0.094
OVCA2 (UniProt Q8WZ82),-0.352,-0.47,0.083,,,,-0.033,,,,,,,,0.116,,-0.052,,0.086,-0.116
NAGPA (UniProt Q9UK23),0.213,0.555 (active),-0.065,0.071,-0.022,,-0.061,-0.084,-0.009,-0.017,-0.008,0.068,0.022,,-0.132,-0.049,0.014,,0.084,-0.083
MON1A (UniProt Q86VX9),-0.11,-0.012,-0.141,-0.101,0.004,,0.134,0.032,0.013,0.058,,0.047,-0.103,,-0.023,0.029,0.253,,0.003,-0.041
NEK3 (UniProt P51956),-0.046,-0.162,0.167,0.067,-0.024,0.014,,0.002,0.022,-0.125,-0.169,-0.194,-0.027,-0.182,-0.013,0.007,0,0.036,-0.125,-0.465 (active)
NME7 (UniProt Q9Y5B8),-0.014,-0.358 (active),,-0.072,-0.033,-0.045,0.104,0.014,-0.109,-0.017,-0.117,0.054,0.016,-0.047,0.006,-0.001,0.086,-0.006,-0.044,-0.314
